# Article PMC7862700, “An all-to-all approach to the identification of sequence-specific readers for epigenetic DNA modifications on cytosine”
# Experiments:
# Assay in all cases: DAPPL (digital affinity profiling via proximity ligation, sequencing); 10 mM Tris-HCl pH 7.5, 50 mM NaCl, 1 mM DTT, 4% glycerol, room temperature, 30 min; GST-TFs on glutathione beads, 16-mer random dsDNA library, 0.1% formaldehyde crosslink after washing; high values mean tight binding
# FEV = molecular target: T1, FEV (Homo sapiens, UniProt Q99581 1-238); conditions: protein: recombinant; tags: N-terminal GST; dsDNA, one strand shown
# T1 sequence: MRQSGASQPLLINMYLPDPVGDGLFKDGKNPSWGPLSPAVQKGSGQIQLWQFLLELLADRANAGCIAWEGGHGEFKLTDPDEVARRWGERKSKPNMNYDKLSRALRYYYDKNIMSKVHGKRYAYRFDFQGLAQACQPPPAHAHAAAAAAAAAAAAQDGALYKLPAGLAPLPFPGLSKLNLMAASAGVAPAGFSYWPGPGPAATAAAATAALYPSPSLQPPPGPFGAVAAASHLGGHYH
# Summary of the method: (§1)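 Binding signal is each hexamer's read frequency for a factor divided by its frequency in the tag-only sample. The factors were GST-fused human transcription factors from yeast, captured on glutathione beads, DNA-barcoded and pooled with that sample. Pools were incubated with 200 nmole of a random double-stranded 16-mer DNA library in Tris/NaCl/DTT/glycerol buffer at room temperature for 30 min, then washed, crosslinked with 0.1% formaldehyde, proximity-ligated with BsaI/T4 ligase (1 h, 37 °C), PCR-amplified and sequenced on an Illumina NextSeq500.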
# ETV5 = ETV5 (Homo sapiens, UniProt P41161 1-510); conditions: protein: recombinant; tags: N-terminal GST; dsDNA, one strand shown
# ETV5, sequence (P41161 whole entry): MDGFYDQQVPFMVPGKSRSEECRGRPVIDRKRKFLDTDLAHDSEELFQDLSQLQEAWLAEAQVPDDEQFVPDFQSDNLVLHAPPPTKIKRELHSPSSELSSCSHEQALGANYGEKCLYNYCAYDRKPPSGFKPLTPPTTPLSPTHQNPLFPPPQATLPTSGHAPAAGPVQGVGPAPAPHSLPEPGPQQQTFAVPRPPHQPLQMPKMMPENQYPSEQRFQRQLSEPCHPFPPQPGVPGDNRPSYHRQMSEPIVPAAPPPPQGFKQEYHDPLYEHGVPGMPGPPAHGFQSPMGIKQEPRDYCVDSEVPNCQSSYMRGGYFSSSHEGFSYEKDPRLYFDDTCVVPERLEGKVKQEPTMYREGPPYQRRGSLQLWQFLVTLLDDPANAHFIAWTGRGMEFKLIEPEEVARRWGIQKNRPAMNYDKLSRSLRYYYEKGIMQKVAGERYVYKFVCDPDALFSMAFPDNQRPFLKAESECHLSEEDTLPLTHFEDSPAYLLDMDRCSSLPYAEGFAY
# Summary of the method: as §1
# HSF1 = HSF1 (Homo sapiens, UniProt Q00613 1-529); conditions: protein: recombinant; tags: N-terminal GST; chain copies: 3; dsDNA, one strand shown
# HSF1, sequence (Q00613 whole entry): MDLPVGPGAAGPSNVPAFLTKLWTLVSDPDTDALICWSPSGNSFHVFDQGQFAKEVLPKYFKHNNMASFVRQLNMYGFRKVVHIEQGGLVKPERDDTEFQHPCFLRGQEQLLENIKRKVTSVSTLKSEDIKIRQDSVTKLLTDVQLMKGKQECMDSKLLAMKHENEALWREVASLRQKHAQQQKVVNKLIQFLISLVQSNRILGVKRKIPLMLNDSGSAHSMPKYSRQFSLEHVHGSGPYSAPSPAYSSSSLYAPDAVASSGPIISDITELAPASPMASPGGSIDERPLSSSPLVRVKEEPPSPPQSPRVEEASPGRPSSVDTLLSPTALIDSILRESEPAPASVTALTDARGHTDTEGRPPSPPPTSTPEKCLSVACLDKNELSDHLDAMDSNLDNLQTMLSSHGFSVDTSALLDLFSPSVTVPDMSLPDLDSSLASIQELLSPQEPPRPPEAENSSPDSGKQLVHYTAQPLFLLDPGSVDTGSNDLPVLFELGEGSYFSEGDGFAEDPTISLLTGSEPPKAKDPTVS
# Summary of the method: as §1
# SPIC = molecular target: T2, SPIC (Homo sapiens, UniProt Q8N5J4 1-248); conditions: protein: recombinant; tags: N-terminal GST; dsDNA, one strand shown
# T2 sequence: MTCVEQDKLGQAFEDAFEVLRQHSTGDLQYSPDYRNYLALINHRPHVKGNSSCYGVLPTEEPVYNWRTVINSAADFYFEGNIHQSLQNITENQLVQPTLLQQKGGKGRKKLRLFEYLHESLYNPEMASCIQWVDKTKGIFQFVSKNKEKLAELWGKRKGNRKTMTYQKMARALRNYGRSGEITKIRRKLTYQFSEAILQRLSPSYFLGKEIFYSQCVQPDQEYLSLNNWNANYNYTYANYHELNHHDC
# Summary of the method: as §1
# ELF4 = ELF4 (Homo sapiens, UniProt Q99607 1-663); conditions: protein: recombinant; tags: N-terminal GST; dsDNA, one strand shown
# ELF4, sequence (Q99607 whole entry): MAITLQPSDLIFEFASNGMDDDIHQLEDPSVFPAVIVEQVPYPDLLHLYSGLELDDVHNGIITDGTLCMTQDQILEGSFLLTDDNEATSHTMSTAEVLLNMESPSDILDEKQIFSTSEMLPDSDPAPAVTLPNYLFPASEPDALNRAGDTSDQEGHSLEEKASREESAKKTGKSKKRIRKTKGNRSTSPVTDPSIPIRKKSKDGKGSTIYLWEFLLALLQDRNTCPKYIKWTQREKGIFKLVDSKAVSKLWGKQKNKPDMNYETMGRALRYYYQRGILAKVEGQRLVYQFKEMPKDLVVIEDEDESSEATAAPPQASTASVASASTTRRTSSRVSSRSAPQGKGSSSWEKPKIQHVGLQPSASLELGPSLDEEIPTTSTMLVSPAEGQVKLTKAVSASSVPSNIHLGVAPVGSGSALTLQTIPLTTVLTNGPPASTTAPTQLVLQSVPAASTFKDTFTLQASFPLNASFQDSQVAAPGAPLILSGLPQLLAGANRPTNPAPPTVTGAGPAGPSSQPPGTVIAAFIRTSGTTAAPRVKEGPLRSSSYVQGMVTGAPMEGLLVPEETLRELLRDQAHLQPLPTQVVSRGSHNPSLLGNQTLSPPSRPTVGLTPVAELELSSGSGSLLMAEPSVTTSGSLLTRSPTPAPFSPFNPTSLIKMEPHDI
# Summary of the method: as §1
# ELK4 = molecular target: T3, ELK4 (Homo sapiens, UniProt P28324-2 1-405); conditions: protein: recombinant; tags: N-terminal GST; dsDNA, one strand shown
# T3 sequence: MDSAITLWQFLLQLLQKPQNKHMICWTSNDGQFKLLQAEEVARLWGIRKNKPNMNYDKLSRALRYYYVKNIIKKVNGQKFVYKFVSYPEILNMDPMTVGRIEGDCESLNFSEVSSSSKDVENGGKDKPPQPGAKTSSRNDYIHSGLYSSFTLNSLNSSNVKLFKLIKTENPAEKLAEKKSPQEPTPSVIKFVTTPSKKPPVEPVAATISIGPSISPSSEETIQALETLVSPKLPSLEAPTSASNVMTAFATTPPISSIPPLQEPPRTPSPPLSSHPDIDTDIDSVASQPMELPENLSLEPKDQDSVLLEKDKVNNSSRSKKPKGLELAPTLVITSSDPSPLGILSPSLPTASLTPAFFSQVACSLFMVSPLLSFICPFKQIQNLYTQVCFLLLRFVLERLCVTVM
# Summary of the method: as §1
# ETV2 = molecular target: T4, ETV2 (Homo sapiens, UniProt O00321 1-342); conditions: protein: recombinant; tags: N-terminal GST; dsDNA, one strand shown
# T4 sequence: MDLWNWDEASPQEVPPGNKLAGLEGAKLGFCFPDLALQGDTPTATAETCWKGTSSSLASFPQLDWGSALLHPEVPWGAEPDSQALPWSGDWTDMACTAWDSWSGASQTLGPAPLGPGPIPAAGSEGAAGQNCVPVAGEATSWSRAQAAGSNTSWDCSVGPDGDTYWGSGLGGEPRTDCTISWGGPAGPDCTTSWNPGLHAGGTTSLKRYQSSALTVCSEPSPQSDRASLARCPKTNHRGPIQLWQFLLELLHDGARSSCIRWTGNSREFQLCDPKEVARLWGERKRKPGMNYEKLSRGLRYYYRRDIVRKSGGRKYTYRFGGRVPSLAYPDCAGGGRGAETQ
# Summary of the method: as §1
# ELF3 = molecular target: T5, ELF3 (Homo sapiens, UniProt P78545 1-371); conditions: protein: recombinant; tags: N-terminal GST; dsDNA, one strand shown
# T5 sequence: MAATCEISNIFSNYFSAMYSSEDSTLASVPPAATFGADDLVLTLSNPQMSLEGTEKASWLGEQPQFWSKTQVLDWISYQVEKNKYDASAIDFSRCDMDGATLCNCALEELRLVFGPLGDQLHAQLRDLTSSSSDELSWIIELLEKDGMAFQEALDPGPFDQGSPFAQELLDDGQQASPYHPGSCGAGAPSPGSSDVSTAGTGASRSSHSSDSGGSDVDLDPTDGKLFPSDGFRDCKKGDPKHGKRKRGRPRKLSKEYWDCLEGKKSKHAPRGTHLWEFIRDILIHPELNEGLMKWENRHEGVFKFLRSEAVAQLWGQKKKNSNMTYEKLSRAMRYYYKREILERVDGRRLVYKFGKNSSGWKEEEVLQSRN
# Summary of the method: as §1
# CRX = CRX (Homo sapiens, UniProt O43186 1-299); conditions: protein: recombinant; tags: N-terminal GST; dsDNA, one strand shown
# CRX, sequence (O43186 whole entry): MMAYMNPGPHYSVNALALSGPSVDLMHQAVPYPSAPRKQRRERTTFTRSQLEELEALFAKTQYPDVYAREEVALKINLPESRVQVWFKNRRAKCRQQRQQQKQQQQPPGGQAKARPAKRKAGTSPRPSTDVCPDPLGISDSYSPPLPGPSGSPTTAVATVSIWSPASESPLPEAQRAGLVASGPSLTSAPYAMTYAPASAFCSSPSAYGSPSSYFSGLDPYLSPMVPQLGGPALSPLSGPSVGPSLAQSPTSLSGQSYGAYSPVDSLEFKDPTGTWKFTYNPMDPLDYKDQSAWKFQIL
# Summary of the method: as §1
# ETV1 = ETV1 (Homo sapiens, UniProt P50549 1-477); conditions: protein: recombinant; tags: N-terminal GST; dsDNA, one strand shown
# ETV1, sequence (P50549 whole entry): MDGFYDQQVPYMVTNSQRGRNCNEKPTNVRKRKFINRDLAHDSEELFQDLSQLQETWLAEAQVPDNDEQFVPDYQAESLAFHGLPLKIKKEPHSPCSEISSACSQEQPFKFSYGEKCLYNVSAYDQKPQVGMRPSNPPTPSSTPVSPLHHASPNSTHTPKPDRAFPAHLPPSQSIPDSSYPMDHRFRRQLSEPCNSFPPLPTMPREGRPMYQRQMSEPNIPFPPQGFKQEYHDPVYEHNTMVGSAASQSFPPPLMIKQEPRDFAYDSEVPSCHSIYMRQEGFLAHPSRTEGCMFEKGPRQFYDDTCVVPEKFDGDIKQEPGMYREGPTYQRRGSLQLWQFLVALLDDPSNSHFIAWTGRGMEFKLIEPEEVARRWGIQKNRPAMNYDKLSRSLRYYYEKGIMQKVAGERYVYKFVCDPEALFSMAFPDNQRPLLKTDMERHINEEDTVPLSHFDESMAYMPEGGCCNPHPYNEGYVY
# Summary of the method: as §1
# ERF = molecular target: T6, ERF (Homo sapiens, UniProt P50548 1-548); conditions: protein: recombinant; tags: N-terminal GST; dsDNA, one strand shown
# T6 sequence: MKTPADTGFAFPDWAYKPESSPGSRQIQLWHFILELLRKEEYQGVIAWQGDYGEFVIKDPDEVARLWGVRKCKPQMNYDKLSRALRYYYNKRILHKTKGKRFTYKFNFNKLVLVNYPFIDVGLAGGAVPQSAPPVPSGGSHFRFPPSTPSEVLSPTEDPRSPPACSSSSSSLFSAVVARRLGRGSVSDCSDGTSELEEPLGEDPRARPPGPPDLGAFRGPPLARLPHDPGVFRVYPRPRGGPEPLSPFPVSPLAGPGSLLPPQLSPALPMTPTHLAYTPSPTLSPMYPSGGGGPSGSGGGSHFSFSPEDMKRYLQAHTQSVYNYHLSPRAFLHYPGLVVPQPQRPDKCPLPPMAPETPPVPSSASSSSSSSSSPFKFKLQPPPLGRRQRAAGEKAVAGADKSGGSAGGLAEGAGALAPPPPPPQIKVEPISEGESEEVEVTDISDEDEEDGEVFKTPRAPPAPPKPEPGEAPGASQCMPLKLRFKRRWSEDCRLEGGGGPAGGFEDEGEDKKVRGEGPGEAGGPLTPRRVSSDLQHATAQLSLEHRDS
# Summary of the method: as §1
# ETV3L = molecular target: T7, ETV3L (Homo sapiens, UniProt Q6ZN32 1-361); conditions: protein: recombinant; tags: N-terminal GST; dsDNA, one strand shown
# T7 sequence: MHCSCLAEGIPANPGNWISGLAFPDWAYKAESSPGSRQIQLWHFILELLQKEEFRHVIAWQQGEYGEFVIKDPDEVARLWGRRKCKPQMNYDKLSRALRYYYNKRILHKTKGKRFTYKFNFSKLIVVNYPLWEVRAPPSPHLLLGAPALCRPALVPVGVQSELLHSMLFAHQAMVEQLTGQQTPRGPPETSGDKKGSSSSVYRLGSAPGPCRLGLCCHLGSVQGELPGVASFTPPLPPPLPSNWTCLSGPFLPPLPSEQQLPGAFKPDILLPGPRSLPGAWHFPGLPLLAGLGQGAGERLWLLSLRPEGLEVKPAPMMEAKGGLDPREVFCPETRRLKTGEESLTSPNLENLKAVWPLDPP
# Summary of the method: as §1
# ETS2 = molecular target: T8, ETS2 (Homo sapiens, UniProt P15036 1-469); conditions: protein: recombinant; tags: N-terminal GST; dsDNA, one strand shown
# T8 sequence: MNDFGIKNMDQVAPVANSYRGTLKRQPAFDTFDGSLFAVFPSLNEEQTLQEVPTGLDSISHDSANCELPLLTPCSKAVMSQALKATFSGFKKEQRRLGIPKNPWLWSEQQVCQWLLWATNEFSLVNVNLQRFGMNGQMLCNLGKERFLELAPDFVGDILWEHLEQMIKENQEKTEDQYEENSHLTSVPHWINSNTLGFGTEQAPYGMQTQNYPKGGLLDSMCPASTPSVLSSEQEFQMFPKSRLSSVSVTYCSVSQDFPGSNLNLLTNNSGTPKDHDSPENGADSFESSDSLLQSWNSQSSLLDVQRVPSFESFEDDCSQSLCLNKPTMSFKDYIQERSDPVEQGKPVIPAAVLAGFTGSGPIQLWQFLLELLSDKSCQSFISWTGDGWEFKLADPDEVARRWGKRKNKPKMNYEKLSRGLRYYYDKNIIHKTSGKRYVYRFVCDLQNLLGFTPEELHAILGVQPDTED
# Summary of the method: as §1
# SPDEF = molecular target: T9, SPDEF (Homo sapiens, UniProt O95238 1-335); conditions: protein: recombinant; tags: N-terminal GST; dsDNA, one strand shown
# T9 sequence: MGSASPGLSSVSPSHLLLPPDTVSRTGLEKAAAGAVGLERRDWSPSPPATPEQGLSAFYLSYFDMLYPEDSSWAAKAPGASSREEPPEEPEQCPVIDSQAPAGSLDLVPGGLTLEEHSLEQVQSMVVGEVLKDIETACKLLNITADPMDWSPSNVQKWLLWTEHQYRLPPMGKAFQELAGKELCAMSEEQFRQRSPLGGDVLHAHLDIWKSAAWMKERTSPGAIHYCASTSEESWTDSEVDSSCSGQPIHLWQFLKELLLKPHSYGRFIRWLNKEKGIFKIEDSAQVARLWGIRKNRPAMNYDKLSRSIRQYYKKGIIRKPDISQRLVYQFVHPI
# Summary of the method: as §1
# ETV7 = molecular target: T10, ETV7 (Homo sapiens, UniProt Q9Y603 1-341); conditions: protein: recombinant; tags: N-terminal GST; dsDNA, one strand shown
# T10 sequence: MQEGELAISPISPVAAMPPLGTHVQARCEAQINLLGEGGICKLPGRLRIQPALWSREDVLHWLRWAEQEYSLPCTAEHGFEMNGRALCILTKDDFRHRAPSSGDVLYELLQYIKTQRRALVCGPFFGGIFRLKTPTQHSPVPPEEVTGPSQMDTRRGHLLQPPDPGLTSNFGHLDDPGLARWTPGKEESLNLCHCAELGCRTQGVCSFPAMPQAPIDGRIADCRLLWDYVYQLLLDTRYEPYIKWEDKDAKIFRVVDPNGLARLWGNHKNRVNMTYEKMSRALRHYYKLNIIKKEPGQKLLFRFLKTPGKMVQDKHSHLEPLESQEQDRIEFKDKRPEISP
# Summary of the method: as §1
# ELF5 = molecular target: T11, ELF5 (Homo sapiens, UniProt Q9UKW6-2 1-255); conditions: protein: recombinant; tags: N-terminal GST; dsDNA, one strand shown
# T11 sequence: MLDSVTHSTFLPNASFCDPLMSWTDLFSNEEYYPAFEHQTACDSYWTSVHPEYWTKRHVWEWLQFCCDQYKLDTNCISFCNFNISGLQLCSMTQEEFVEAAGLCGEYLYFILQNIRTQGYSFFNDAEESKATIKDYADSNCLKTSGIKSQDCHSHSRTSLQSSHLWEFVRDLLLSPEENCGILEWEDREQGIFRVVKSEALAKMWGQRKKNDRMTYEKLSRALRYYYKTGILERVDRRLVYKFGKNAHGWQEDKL
# Summary of the method: as §1
# ETV3 = molecular target: T12, ETV3 (Homo sapiens, UniProt P41162-2 1-143); conditions: protein: recombinant; tags: N-terminal GST; dsDNA, one strand shown
# T12 sequence: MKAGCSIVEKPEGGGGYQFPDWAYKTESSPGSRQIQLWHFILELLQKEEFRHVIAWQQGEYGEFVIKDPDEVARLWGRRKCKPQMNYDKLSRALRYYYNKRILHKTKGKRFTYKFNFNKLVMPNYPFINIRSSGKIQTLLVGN
# Summary of the method: as §1
# ETV6 = ETV6 (Homo sapiens, UniProt P41212 1-452); conditions: protein: recombinant; tags: N-terminal GST; dsDNA, one strand shown
# ETV6, sequence (P41212 whole entry): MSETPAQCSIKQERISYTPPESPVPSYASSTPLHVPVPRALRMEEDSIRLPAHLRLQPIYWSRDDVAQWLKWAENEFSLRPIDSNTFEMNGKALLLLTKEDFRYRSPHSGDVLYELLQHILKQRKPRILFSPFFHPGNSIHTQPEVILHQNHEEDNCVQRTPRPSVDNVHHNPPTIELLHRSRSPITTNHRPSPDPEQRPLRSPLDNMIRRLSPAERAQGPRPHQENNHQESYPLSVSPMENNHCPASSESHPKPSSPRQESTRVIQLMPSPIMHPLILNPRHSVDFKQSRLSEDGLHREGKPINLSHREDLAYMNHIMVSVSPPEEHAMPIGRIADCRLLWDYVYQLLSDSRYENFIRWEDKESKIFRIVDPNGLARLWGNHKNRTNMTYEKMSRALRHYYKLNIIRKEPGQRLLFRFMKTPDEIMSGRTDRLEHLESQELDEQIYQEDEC
# Summary of the method: as §1
sequence,measurement,setting,value
TTCGAT,binding signal,FEV,"1.27 fold enrichment (6-mer frequency, TF over GST control)"
same,binding signal,ETV5,"1.36 fold enrichment (6-mer frequency, TF over GST control)"
same,binding signal,HSF1,"1.79 fold enrichment (6-mer frequency, TF over GST control)"
same,binding signal,SPIC,"1.3 fold enrichment (6-mer frequency, TF over GST control)"
same,binding signal,ELF4,"1.27 fold enrichment (6-mer frequency, TF over GST control)"
same,binding signal,ELK4,"1.16 fold enrichment (6-mer frequency, TF over GST control)"
same,binding signal,ETV2,"1.23 fold enrichment (6-mer frequency, TF over GST control)"
same,binding signal,ELF3,"1.42 fold enrichment (6-mer frequency, TF over GST control)"
same,binding signal,CRX,"1.56 fold enrichment (6-mer frequency, TF over GST control)"
same,binding signal,ETV1,"1.34 fold enrichment (6-mer frequency, TF over GST control)"
same,binding signal,ERF,"1.4 fold enrichment (6-mer frequency, TF over GST control)"
same,binding signal,ETV3L,"1.33 fold enrichment (6-mer frequency, TF over GST control)"
same,binding signal,ETS2,"1.33 fold enrichment (6-mer frequency, TF over GST control)"
same,binding signal,SPDEF,"1.18 fold enrichment (6-mer frequency, TF over GST control)"
same,binding signal,ETV7,"1.22 fold enrichment (6-mer frequency, TF over GST control)"
same,binding signal,ELF5,"1.2 fold enrichment (6-mer frequency, TF over GST control)"
same,binding signal,ETV3,"1.24 fold enrichment (6-mer frequency, TF over GST control)"
same,binding signal,ETV6,"1.14 fold enrichment (6-mer frequency, TF over GST control)"
